Test results reported in PubChem BioAssay.
Calls of active or inactive are those of the source.

Key:
[1] = target: Albumin (Bos taurus) (UniProt P02769); assay: compounds binding labelled BSA control protein – biochemical, small-molecule microarray, Alexa647 label, 635/667 nm fluorescence, artefact control for SMM control protein annotation, profiling panel (AID 1118); conditions: BSA-A647 binding, fluorescence 635 nm, higher = more signal;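 note: score merges 667 nm emission intensity and signal-to-noise per printed compound spot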
[2] = probe aXIP binding to arrayed compounds – biochemical, NeuroSMM set, 635/667 nm fluorescence, primary screen (AID 1119); conditions: small-molecule microarray, higher = more signal, called active from +8 up or from −8 down;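 note: probe is the protein aXip251-270 applied at 1 µg/mL to compound-printed slides; binding of probe to printed compounds measured as 667 nm fluorescence plus signal to noise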
[3] = probe aNOTCH3 binding on compound microarray – biochemical, small-molecule microarray, 635/667 nm fluorescence, primary screen (AID 1120); conditions: higher = more signal;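 note: probe is a biotin-tagged antibody raised against NOTCH3 rather than NOTCH3 protein; score merges spot fluorescence near 667 nm with spot signal to noise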
[4] = probe aNOTCH2 binding on compound microarray – biochemical, small-molecule microarray, 635/667 nm fluorescence, primary screen (AID 1121); conditions: higher = more signal;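 note: score merges feature fluorescence read at 667 nm with its signal to noise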
[5] = target: Carbonic anhydrase 2 (Homo sapiens) (UniProt P00918); assay: compounds binding carbonic anhydrase 2 – biochemical, small-molecule microarray, Alexa647-labelled CAII, profiling panel (AID 1122); conditions: CAII-A647 binding fluorescence, higher = more signal
[6] = COS7 lysate on small-molecule microarray, probe aHis, 635 nm (AID 1123); conditions: COS7 cell lysate, fluorescence, higher = more signal;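 note: z-score combines 667nm fluorescence intensity with signal-to-noise per printed compound spot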
[7] = probe aLAP1 signal on lysate-treated microarray – cell lysate, small-molecule microarray, COS7 lysate, primary screen (AID 1124); conditions: probe aLAP1, fluorescence, higher = more signal;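 note: lysate comes from COS7 cells expressing LAP1 and is applied at 0.3 µg/mL; score merges spot fluorescence near 667 nm with signal-to-noise over triplicate slides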
[8] = tested on: Sam68 (KHDRBS1); assay: compounds binding KHDRBS1 protein – biochemical, small-molecule microarray, 635 nm fluorescence, primary screen (AID 1125); conditions: higher = more signal;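 note: score merges 667 nm channel intensity with signal to noise over triplicate slides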
[9] = tested on: Chordin-like protein 2 (CHRDL2); assay: compounds binding chordin-like 2 – biochemical, small-molecule microarray, 635 nm fluorescence, primary screen (AID 1126); conditions: fluorescence 635 nm, higher = more signal;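 note: printed compound slides probed with Chrdl2 protein at 4 µg/mL for 1 h at 4 C; score merges 667 nm emission intensity with signal to noise over three replicate slides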
[10] = target: Concanavalin-A (Canavalia ensiformis) (UniProt P02866); assay: compounds binding concanavalin A lectin – biochemical, small-molecule microarray, Alexa647 label, 635 nm, artefact control for SMM control protein annotation, primary screen (AID 1127); conditions: ConA-A647 binding fluorescence, higher = more signal;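 note: z combines 667 nm emission intensity with signal-to-noise across three replicate slides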
Concanavalin-A (Canavalia ensiformis), sequence (P02866 whole entry, looked up): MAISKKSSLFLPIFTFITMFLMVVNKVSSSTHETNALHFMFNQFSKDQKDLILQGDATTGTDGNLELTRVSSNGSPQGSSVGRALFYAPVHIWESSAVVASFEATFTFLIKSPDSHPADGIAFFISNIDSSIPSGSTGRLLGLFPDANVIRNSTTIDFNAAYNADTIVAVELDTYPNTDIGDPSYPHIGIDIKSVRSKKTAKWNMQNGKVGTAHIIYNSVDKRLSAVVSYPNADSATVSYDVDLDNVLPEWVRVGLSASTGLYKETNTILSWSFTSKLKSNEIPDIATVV

Albumin (Bos taurus), sequence (P02769 whole entry, looked up): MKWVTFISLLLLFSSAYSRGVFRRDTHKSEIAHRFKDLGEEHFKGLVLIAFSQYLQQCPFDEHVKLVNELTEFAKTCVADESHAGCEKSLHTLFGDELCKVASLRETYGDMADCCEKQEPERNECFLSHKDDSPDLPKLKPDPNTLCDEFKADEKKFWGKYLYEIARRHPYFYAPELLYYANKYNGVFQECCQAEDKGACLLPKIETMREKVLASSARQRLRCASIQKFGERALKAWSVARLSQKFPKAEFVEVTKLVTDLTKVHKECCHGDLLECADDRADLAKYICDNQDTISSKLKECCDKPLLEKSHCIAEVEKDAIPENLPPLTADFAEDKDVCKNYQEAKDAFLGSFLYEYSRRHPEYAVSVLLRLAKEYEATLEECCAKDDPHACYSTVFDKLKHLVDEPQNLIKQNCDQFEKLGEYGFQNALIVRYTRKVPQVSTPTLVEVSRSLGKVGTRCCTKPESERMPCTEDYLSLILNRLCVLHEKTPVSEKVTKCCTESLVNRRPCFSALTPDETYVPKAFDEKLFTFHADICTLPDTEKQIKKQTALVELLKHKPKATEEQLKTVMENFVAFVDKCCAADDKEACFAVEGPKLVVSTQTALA

SMILES | composite z-score [1] | composite Z-score [2] | composite z-score [3] | composite z-score [4] | composite z-score [5] | composite z-score [6] | composite z-score [7] | composite z-score [8] | composite z-score [9] | composite z-score [10]
CC(C)N1C(=O)c2ccccc2[C@](C)(C(=O)NCCCN(C)C)[C@@H]1c1ccc(CO)cc1 | 0.222 | -0.264 (inactive) | -0.149 | -0.0903 | 0.526 | 1.45 | 1.01 | -0.283 | -0.85 | -1.41
O=C(CS)NCCCCCNC(=O)[C@H]1C[C@H]2C(=O)N[C@@H](Cc3ccccc3)C(=O)N2[C@H]1c1cccc(OCCO)c1 | -1.62 | 0.482 (inactive) | 0.273 | -0.0562 | 0.484 | 1.75 | 0.76 | 1.31 | 1.43 | 1.18
Cc1ccc(S[C@]2(C(=O)NCC(F)(F)F)CC(=O)N(C3Cc4ccccc4C3)[C@@H]2c2ccc(CO)cc2I)cc1 | 0.0944 | 0.325 (inactive) | -0.207 | -0.156 | 0.629 | 0.403 | -0.245 | -0.292 | -1.18 | -1.71
C=CCC(OC(C)=O)[C@@H]1[C@@H](N(Cc2ccc(-c3cccc(C(F)(F)F)c3)o2)C(=O)c2ccc(C)cc2)c2cc(OCCCO)ccc2N1C(=O)c1ccc2ccccc2n1 (stereo not given in full) | -0.706 | 0.936 (inactive) | 0.116 | -0.0255 | 0.053 | 0.163 | 0.497 | 0.0508 | 0.232 | -0.335
C=C(C(=O)CC[C@@H](OC(=O)c1cccnc1)c1ccc(CO)o1)C(C)C | 0.0207 | 0.278 (inactive) | 0.101 | -0.0698 | 0.614 | 0.583 | 0.697 | 1.24 | 0.584 | 0.383
CCCC[C@H]1C[C@@H]1[C@@H]1N(P(=O)(c2ccccc2)c2ccccc2)[C@](CO)(c2ccccc2)CC12CC2 | 0.914 | -0.0435 (inactive) | 0.112 | 0.281 | 0.285 | 2.17 | -0.384 | 0.255 | -1.39 | 0.558
Cc1ccc(S[C@]2(C(=O)NCC(C)C)CC(=O)N(Cc3ccccc3)[C@@H]2c2ccc(CO)cc2)cc1 | 0.397 | 0.941 (inactive) | -0.406 | 0.0196 | 0.748 | 1.78 | 0.984 | -0.0273 | -2.02 | -1.1
CC(C)[C@H]1COC(=O)N1C(=O)[C@H]1[C@@H](c2ccccc2)N(c2ccccc2)O[C@@H]1C | 0.15 | 1.77 (inactive) | 0.0893 | -0.125 | -0.004 | 0.409 | -0.066 | 0.618 | 0.827 | 0.609
CCCNC(=O)[C@@]1(c2ccc([N+](=O)[O-])cc2)CC(=O)N(CC23CC4CC(CC(C4)C2)C3)[C@@H]1c1ccc(CO)cc1I | 0.41 | 0.609 (inactive) | 0.216 | 0.126 | 0.118 | 1.33 | 0.137 | 0.974 | -0.366 | 0.519
C=CCC(OC(C)=O)[C@@H]1[C@@H](N(Cc2ccc(-c3ccccc3)cc2)C(=O)c2ccc(C)cc2)c2cc(OCCCO)ccc2N1C(=O)Cc1ccc(OC)cc1 (stereo not given in full) | -0.0547 | 0.39 (inactive) | -0.0208 | -0.0131 | -0.249 | 0.0567 | 0.179 | -0.248 | -0.0845 | 0.733
CCN(CC)c1ccc(N2CC=CC34O[C@@H]5/C=C\CCCOC(=O)C5[C@H]3C(=O)N(CCCO)[C@@H]4C2=O)cc1 (stereo not given in full) | -1.05 | 0.895 (inactive) | -0.373 | -0.104 | 0.935 | 3.01 | 2.3 | 0.244 | -1.83 | -0.77
COc1cc2c(cc1O)C(c1ccc(CN3CCCC3)cc1)N(Cc1sc3ccccc3c1Cl)CC2 (stereo not given) | -0.185 | 0.0786 (inactive) | 0.0394 | -0.0861 | 0.752 | 0.415 | 0.179 | -0.209 | 1.05 | 1.11
CC(C)N1C(=O)c2ccccc2[C@](C)(C(=O)NC2CC2)[C@@H]1c1ccc(CO)cc1 | 0.375 | -0.116 (inactive) | -0.0557 | -0.171 | 0.665 | 1.41 | -0.141 | 0.424 | 0.172 | 0.699
CCOC(=O)C1=C[C@@H](C(C)(C)C)N(S(=O)(=O)c2ccc(C)cc2)[C@H]1c1ccc(Cl)c(Cl)c1 | 0.867 | -0.179 (inactive) | 0.163 | 0.0601 | 0.497 | 1.79 | 1.03 | 1.3 | 0.185 | 1.16
C=CCN1Cc2ccccc2C[C@]2(N=C(c3ccc(OCCCO)cc3)O[C@@H]2c2ccccc2)C1=O | 0.025 | 0.862 (inactive) | 0.0276 | 0.101 | 0.605 | 2.42 | 0.75 | 1.3 | 1.14 | 1.18
COc1ccc(C#Cc2ccc3c(c2)[C@]2(C(=O)N3)[C@H](c3ccc(OCCO)cc3)N3[C@H](c4ccccc4)[C@H](c4ccccc4)OC(=O)[C@H]3[C@@H]2C(=O)Nc2nc3ccccc3s2)cc1 | 0.562 | -0.0127 (inactive) | 0.217 | -0.0267 | 0.645 | 2.22 | 0.534 | 1.29 | 0.57 | 1.13
O=C1OCCC/C=C\[C@H]2OC34C=CCN(CCN5CCOCC5)C(=O)[C@H]3N(CCO)C(=O)[C@@H]4C12 (stereo not given in full) | 0.394 | 0.0421 (inactive) | -0.346 | -0.211 | 0.866 | -0.0995 | -0.0129 | -0.779 | -0.601 | -1.09

SMILES | composite z-score [1] | composite Z-score [2] | composite z-score [3] | composite z-score [4] | composite z-score [5] | composite z-score [6] | composite z-score [7] | composite z-score [8] | composite z-score [9] | composite z-score [10]
CCCNC(=O)[C@@]1(C)c2ccccc2C(=O)N(C(C)C)[C@H]1c1ccc(CO)cc1 | -0.598 | -0.305 (inactive) | -0.136 | -0.102 | 0.673 | 1.63 | 0.65 | -0.347 | -0.95 | -1.15
C=CC[C@@]1(C(N)=O)N=C(c2ccc(OCCCO)cc2)O[C@@H]1c1ccccc1N=[N+]=[N-] | 0.225 | -0.56 (inactive) | 0.116 | 0.468 | 0.555 | 1.64 | 1.82 | 0.934 | 1.16 | 0.126
C=CC[C@]1(C(=O)O)N=C(c2ccc(OCCCO)cc2)O[C@H]1c1ccccc1CN=[N+]=[N-] | 0.659 | 0.168 (inactive) | -0.0447 | -0.157 | 0.876 | 1.23 | -0.201 | -0.103 | 0.0037 | 0.0681
CC(C)(C)OC(=O)CC[C@@]1(C(=O)N2CCOCC2)N=C(c2ccc(OCCCO)cc2)O[C@@H]1c1ccccc1N=[N+]=[N-] | 0.899 | 0.817 (inactive) | 0.336 | -0.0463 | 0.74 | 3.35 | 1.51 | 1.3 | -0.16 | 1.14
CCOC(=O)C[C@H]1[C@H](OC(=O)c2ccccc2-c2ccccc2)[C@@H](NC(=O)c2ccc(-c3ccccc3)cc2)c2cc(OCCCO)ccc2N1C(=O)c1ccccc1 | 0.822 | 0.148 (inactive) | 0.0456 | -0.11 | 0.222 | 0.961 | -0.133 | 1.23 | 0.225 | 0.534
CC1(C)C(=O)C(c2ccccc2)=C2CN3C(=O)N(CCc4ccccc4)C(=O)C3(Cc3ccccc3)C=C21 (stereo not given) | 0.775 | 0.274 (inactive) | 0.351 | 0.121 | 0.644 | 1.16 | -0.0857 | 0.516 | -0.888 | 0.444
C=CCN1C(=O)[C@]2(Cc3ccccc31)N=C(c1ccc(OCCCO)cc1)O[C@@H]2c1ccccc1 | -0.171 | 2.13 (inactive) | 0.0562 | 0.121 | 0.253 | 2.37 | 0.339 | 0.965 | 0.569 | 1.08
O=C(NCC(O)CO)[C@]1(CCS(=O)(=O)c2ccccc2)N=C(c2ccc(OCCCO)cc2)O[C@@H]1c1ccccc1 (stereo not given in full) | 1.11 | -0.262 (inactive) | -0.095 | -0.0392 | 0.761 | 3.41 | 0.944 | 1.23 | -1.41 | 0.87
COc1ccc(C#Cc2ccc3c(c2)[C@]2(C(=O)N3)[C@H](C(=O)N3CCN(c4ncccn4)CC3)[C@H]3C(=O)O[C@H](c4ccccc4)[C@H](c4ccccc4)N3[C@@H]2c2ccc(O)cc2)cc1 | 0.413 | 0.345 (inactive) | -0.184 | 0.0086 | 0.327 | 1.19 | 0.76 | 1.3 | 0.7 | 1.05
C=CC[C@]1(C(=O)NCCN2CCOCC2)N=C(c2ccc(OCCCO)cc2)O[C@H]1c1ccccc1N=[N+]=[N-] | 0.927 | 0.581 (inactive) | 0.0303 | -0.0359 | 0.691 | 1.55 | 0.811 | 1.24 | 0.663 | 0.563
C=C(/C(=C/C[C@@H](OC(C)=O)c1ccc(CO)o1)c1cnc2ccccc2c1)C(C)C | -0.243 | 1.64 (inactive) | 0.12 | -0.0771 | 0.815 | 1.5 | 1.11 | 1.3 | 0.847 | 0.971
COC(=O)[C@@]1(Cc2ccc(OC)cc2)[C@H]2c3cc(C(=O)N(C)C)n(CCSCCO)c3C[C@H]2CN1C(=O)c1ccccc1 | 0.905 | -0.786 (inactive) | 0.182 | 0.407 | 0.844 | 2.4 | -0.0747 | 1.23 | -0.186 | 1.13
CCCC[C@H]1OB(O)C[C@H]2C1=C(C)Cn1c(=O)n(-c3ccccc3)c(=O)n12 | 0.242 | -0.426 (inactive) | -0.236 | -0.177 | -0.159 | 0.549 | 0.144 | 0.401 | 0.77 | 0.0577
CCN(CC)c1ccc(N2CC=CC34O[C@@H]5C=CCOC(=O)[C@@H]5[C@H]3C(=O)N(CCCCCO)[C@@H]4C2=O)cc1 (stereo not given in full) | 0.347 | 1.21 (inactive) | -0.193 | -0.146 | 0.861 | 1.17 | 1.04 | -0.0514 | -1 | -1.47
C=CCN1Cc2ccccc2C[C@@]2(COC(c3ccc(OCCCO)cc3)=N2)C1=O | -0.476 | 0.0425 (inactive) | 0.0596 | 0.0965 | 0.598 | 2.14 | 0.547 | 0.811 | 1.12 | 0.85
COC(=O)[C@@]1(Cc2ccccc2)[C@H]2c3cc(C(=O)N(C)C)n(Cc4cc(F)c(F)c(F)c4)c3C[C@H]2CN1C(=O)c1ccccc1 | 1.04 | -0.389 (inactive) | 0.692 | 0.289 | 0.656 | 2.8 | 0.525 | 1.32 | -0.801 | 0.953
